# SENP7 block – blocks the human protease SENP7. recombinant SENP7, Z-RLRGG-aminoluciferin luminescence, 40 min. inhibition, % at 5 µM. hit rate 1.5% among 330,000;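 active = inhibition above about 50% at the single test dose, limit read from the data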;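 also: plate controls were DMSO with enzyme for no effect and no enzyme buffer wells for full effect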
# SENP6 block – inhibitors of human SENP6 protease. Q9GZR1. inhibition, % at 10 µM. Recombinant SENP6 catalytic domain, aminoluciferin luminescence. hit rate 1.8% among 330,000;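 active = inhibition above about 50% at the single tested dose, limit read from the data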;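 also: plate controls were DMSO wells with enzyme for no effect and DMSO wells lacking enzyme for full effect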
# Target sequence (Q9GZR1 628-1112 limits assumed): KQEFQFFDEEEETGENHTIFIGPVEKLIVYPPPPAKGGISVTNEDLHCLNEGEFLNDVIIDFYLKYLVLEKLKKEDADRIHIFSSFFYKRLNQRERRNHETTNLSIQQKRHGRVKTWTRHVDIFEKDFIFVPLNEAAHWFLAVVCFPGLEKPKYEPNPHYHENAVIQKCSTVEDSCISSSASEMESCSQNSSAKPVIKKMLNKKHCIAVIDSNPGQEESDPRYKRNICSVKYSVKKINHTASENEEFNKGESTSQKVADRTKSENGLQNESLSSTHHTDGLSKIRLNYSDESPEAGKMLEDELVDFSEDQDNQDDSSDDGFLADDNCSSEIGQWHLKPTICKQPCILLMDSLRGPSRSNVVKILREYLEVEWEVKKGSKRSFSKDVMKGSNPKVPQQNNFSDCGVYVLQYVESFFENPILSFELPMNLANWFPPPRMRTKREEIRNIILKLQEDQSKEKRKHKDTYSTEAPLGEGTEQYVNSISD
# SENP8 block-1 – inhibitors of human SENP8 protease. hit rate 0.64% among 360,000. recombinant SENP8, Nedd8 substrate fluorescence. Q96LD8. inhibition, % at 20 µM; in the data active = inhibition mostly above about 40%, no sharp cut-off; inactive = mostly below about 27%
# Platelet DG rel – modulates dense granule release in human platelets | human platelet-rich plasma, SFLLRN dense granule ATP release, luminescence | hit rate 0.22% among 300,000 | inhibition, %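 (compounds screened at 7.5 µM in platelet-rich plasma)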;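 active = mean replicate score, as percent of positive control, at or above 50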
# SENP8 block-2 – inhibitors of human SENP8 protease; Q96LD8; purified SENP8, Z-RLRGG-aminoluciferin cleavage, luminescence; inhibition, % at 10 µM; hit rate 1.2% among 330,000; AID 2540; in the data active = inhibition above about 50%
# * marks the source's active call; other numbers are inactive results; / = no result given. Compounds with a hit are over-represented: about 2.4% of the library has one in this group of screens.
SMILES,SENP7 block,SENP6 block,SENP8 block-1,Platelet DG rel,SENP8 block-2
O=C(CCN1C(=O)/C(=C\C=C\c2ccccc2)SC1=S)Nc1ccc(C(=O)O)cc1,18,59*,16,-4,60*
Cn1nnnc1NN=Cc1ccccc1,/,/,12,/,/
COc1cc(C(=O)NCC(=O)Nc2ccc(F)c(F)c2)ccc1OCC(=O)N1CCOCC1,11,4,14,7,-1
Cc1nn(-c2ccccc2)c(N)c1N=Nc1cccc(S(=O)(=O)N2CCOCC2)c1,2,3,41*,16,1
O=c1oc(-c2cccc([N+](=O)[O-])c2)nc2ccccc12,2,24,5,-5,27
O=C(NCc1ccc(F)cc1)c1cc(C2CCCCN2C(=O)CCc2ccccc2)on1 (configuration not stated),/,/,3,/,/
O=C(Nc1cccc2cccnc12)c1csc([C@@H]2O[C@H](CO)[C@H](O)[C@H](O)[C@H]2O)n1,/,/,-16,/,/
C/C(=N\Nc1ccc(C(=O)c2c(C)cc3ccccn23)cc1[N+](=O)[O-])c1ccc(O)cc1,-1,-1,62*,-6,-4
Cc1ccnc(NC(=S)NC(=O)/C=C/c2ccccc2)c1,-4,-13,-4,3,6
O=C(Nc1nnc(/C=C/c2ccccc2)s1)c1ccco1,-4,-40,-454,7,-2
O=C(CNc1ccc(F)cc1)c1ccccc1,19,65*,21,33,32
COC/C=C/C1=CC2=CC(=O)C(C)(OC(=O)c3cnc4ccccc4n3)C(=O)C2=CN1c1ccc(CO)cc1 (configuration not stated),12,-55,/,-5,-3
O=C1C(NS(=O)(=O)c2cccs2)=C(N2CCN(c3cccc(Cl)c3)CC2)C(=O)c2ccccc21,26,23,70*,-1,13
Cc1ccc(C(=O)Nc2cnc3ccccc3c2)cc1,98*,97*,2,/,94*
COc1cc(NCc2ccccc2)c2ncn(C(C)C)c2c1,6,2,22,/,5
CCc1nnc(NC(=O)CSc2nnc(Cc3cccn3C)n2CCOC)s1,4,0,4,52*,-3
Cc1ccc(S(=O)(=O)NCCNC(=O)c2nonc2N)cc1,-1,-22,15,-7,-9
Cc1ccc(NC(=O)COC(=O)c2c(C)nn(-c3ccccc3)c2C)cc1,5,4,2,/,-4
CCN(CC)CCNc1ncnc2c1[nH]c1ccc(OC)cc12,5,-16,/,3,4
CCOc1ccc(NC(=O)Nc2cccc(C)n2)cc1,16,-3,16,2,-10
COc1ccc(C(=O)O/N=C(\N)c2ccc(OC)c(OC)c2)c(OC)c1,0,4,30,5,-8
Nc1ncnc2c1ncn2[C@@H]1O[C@H](COP(=O)(O)O)[C@@H](O)[C@H]1O,-3,0,12,83*,-1
CC1CC(=O)NN=C1c1ccc(N(C)C)c([N+](=O)[O-])c1 (configuration not stated),9,-3,27,82*,2
O=c1[nH]nc(-c2ccc(F)cc2)cc1-c1ccccc1,/,/,-171,3,/
CC12CCC(C/C1=N\N=C1\NC(=O)/C(=C\c3ccc(Cl)cc3)S1)C2(C)C (configuration not stated),-3,-6,40*,2,-19
SMILES,SENP7 block,SENP6 block,SENP8 block-1,Platelet DG rel,SENP8 block-2
Cc1ccsc1C(=O)Nc1ccc(F)c([N+](=O)[O-])c1,71*,77*,9,-1,53*
CC(=O)c1cnc2c(-c3ccc(Cl)cc3)cnn2c1C,1,-17,-9,/,-6
CC(C)CC(=O)Nc1ccc(C(=O)COC(=O)C2CCC2)cc1,3,15,5,-10,1
CCOc1ccc(OCc2ccc(C(=O)N/N=C(\C)c3ccccn3)cc2)cc1,/,/,4,-1,/
COc1ccccc1NC(=O)Nc1ccc(C(=O)N2CCCCC2)cc1,97*,96*,11,92*,91*
Cc1ccc(CNC(=O)CN2C(=O)CSc3ccc(S(=O)(=O)N4CCC(C)CC4)cc32)cc1,7,2,11,-8,-5
O=C(O)c1ccc(N/N=C/c2cccc3cccnc23)cc1,31,54*,-86,4,30
c1ccc2c(c1)CCN(c1nc3cc4c(cc3s1)OCO4)C2,96*,88*,-82,-5,94*
O=C(O)C(Cc1ccccc1)N1C(=O)/C(=C/c2cccs2)SC1=S (configuration not stated),11,-7,41*,/,2
CCOc1ccccc1OCCC(=O)Nc1ccc2c(c1)OCO2,-3,-20,3,/,-5
Cn1c(SCC(=O)Nc2ccc(NC(=O)c3ccccc3F)cc2)nnc1-c1ccncc1,2,-14,11,3,-4
CCOC(=O)C1(C)/C(=N/Nc2cccc(Cl)c2)C(=O)C(=O)N1c1ccccc1 (configuration not stated),3,-1,43*,2,9
O=C(Nc1ccccc1)c1ccccc1O,6,6,-146,0,-12
N#Cc1ccsc1NC(=O)c1ccc(Cl)c([N+](=O)[O-])c1,91*,96*,21,-3,94*
CN(C(=O)c1ccc(NC(=O)Cc2cccc(NC(=O)C3CCN(C(=O)C4CCCCC4)CC3)c2)cc1)C1CCCC1,-4,-5,23,/,-10
CCCCCn1c2c(c(=N)c3ccccc31)CCC2,-1,0,-50,70*,-9
COC1=C(N)C(=O)c2nc(-c3nc(C(=O)O)c(C)c(-c4ccc(OC)c(OC)c4O)c3N)ccc2C1=O,67*,80*,/,/,82*
Cc1ccc(N=Nc2c(=O)[nH]n3c(C)cc(C)nc23)cc1,-10,-15,49*,5,-10
CC(=O)NC(c1ccc(C)cc1)c1cc([N+](=O)[O-])c2cccnc2c1O (configuration not stated),8,17,42*,-8,6
COc1ccc(-c2ccn(-c3cccc(F)n3)n2)cc1,4,2,-182,/,8
CCc1noc(C)c1C(=O)N1CCN(S(=O)(=O)c2c(C)cc(C)cc2C)CC1,7,4,5,/,1
Cc1cccc(NC(=O)c2ccc(N3CCCCC3)c([N+](=O)[O-])c2)n1,73*,76*,15,11,48
O=C(Nc1ccc([N+](=O)[O-])cc1Cl)c1cc(Cl)ccc1O,100*,99*,12,/,98*
COc1ccc(NC(=O)CN2C(=O)COc3ccc(S(=O)(=O)N4CCCCCC4)cc32)cc1,5,-11,15,-7,-6
C=CCOc1c(Br)cc(/C=C2/C(=O)ON=C2C)cc1OC,1,8,32*,-7,-3
O=C(CSc1cn(CC(=O)N2CCOCC2)c2ccccc12)N1CCOCC1,7,-2,10,-1,1
O=c1cc(-c2ccc(O)c(O)c2)oc2ccc3ccccc3c12,99*,95*,-87,/,96*
CC(=O)C(C(C)=O)C1(O)C(=O)c2ccccc2C1=O,18,40,61*,8,-15
CC(=O)Nc1ccc(/C=C/C(=O)c2ccc3c(c2)OCCO3)cc1,-13,-14,-88,-6,-2
Cc1ccc(S(=O)(=O)Nc2nc3ccccc3nc2N2CCN(c3ccccc3F)CC2)cc1,1,-9,-482,8,1

# Screens as filed in PubChem.
